Results published in PubChem BioAssay (Tox21).
Records with an inconclusive call do not appear. The source made the active and inactive calls. Calls come from the whole dose curve; as a rule, active = well fitted curve in the direction sought with a large enough effect in the repeat runs; inconclusive = weak or mixed curves; inactive = no such curve, though single readings can be large; an effect the other way counts as inactive or inconclusive.

test: A CellTox Green Cytotoxicity Assay to monitor cytotoxicity in HEK293 cells - 16 hour (AID 1224888); conditions: CellTox Green fluorescence; series mostly up to 76.8 µM; activity change: at the top concentration; note: nearly all actives have a fitted effect of over 35% in size
Outline: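 Read-out: fluorescence of a cell-impermeant cyanine dye staining DNA of dead cells, proportional to cytotoxicity. HEK293, 600 cells/well with reagent, compound (23 nL DMSO) added after 5 h; reads at 0, 8, 16, 24, 32, 40 h.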
% is set by controls: 0 for no effect and ±100 for the full control effect.

| SMILES | activity change |
| --- | --- |
| CN1Cc2cc(C(=O)N3CCC(C4CCNCC4)CC3)ccc2NC(CC(=O)O)C1=O (stereo not given) | -4.26% [at 35.3 µM, hits give high values] (inactive) |
| CC(=O)NO | 2.87% [at 35.3 µM, hits give high values] (inactive) |
| CC(=O)[O][Al][O]C(C)=O | 0.561% (inactive) |
| Cc1nn(C)c(Oc2ccccc2)c1/C=N/OCc1ccc(C(=O)OC(C)(C)C)cc1 | -10.5% (inactive) |
| O=C1OC(CN2CCOCC2)CN1/N=C/c1ccc([N+](=O)[O-])o1 (stereo not given) | 17.7% [at 35.3 µM, hits give high values] (inactive) |
| COCCCN1CCC(NC(=O)c2cc(Cl)c(N)c3c2OCC3)CC1 | -4.02% [at 35.3 µM, hits give high values] (inactive) |
| C1CCCNCCC1 | 15.3% (inactive) |
| CCC(Cl)CCC(Cl)C(Cl)CC(Cl)C(Cl)C(Cl)CCl (stereo not given) | -7.87% (inactive) |
| CCCCC(CC)COC(=O)COc1ccc(Cl)cc1Cl (stereo not given) | -10.8% (inactive) |
| CCC(C)O (stereo not given) | -2.6% (inactive) |
| C[C@@H](c1ncncc1F)C(O)(Cn1cncn1)c1ccc(F)cc1F (stereo not given in full) | -3.72% [at 35.3 µM, hits give high values] (inactive) |
| CC(C)(C)OCC1CO1 (stereo not given) | -5.35% (inactive) |
| COS(=O)(=O)C(F)(F)F | -2.92% (inactive) |
| C[Si](C)(CCCN)O[Si](C)(C)CCCN | -4.96% (inactive) |
| O=C1OC(=O)C2C3C=CC(C3)C12 (stereo not given) | -11.4% (inactive) |
| CC(C)(C)Cl | 2.91% (inactive) |
| Cc1ccc(C(C)OC(=O)C2(C)CCC(C(=O)O)C2(C)C)cc1 (stereo not given) | -6.49% [at 35.3 µM, hits give high values] (inactive) |
| CC(CSC(=O)c1ccccc1)C(=O)N1C[C@@H](Sc2ccccc2)C[C@H]1C(=O)O (stereo not given in full) | -0.144% [at 15.8 µM, hits give high values] (inactive) |

| SMILES | activity change |
| --- | --- |
| O=C(NCCO[N+](=O)[O-])c1cccnc1 | -1.55% [at 35.3 µM, hits give high values] (inactive) |
| CN(C)CCN(Cc1ccsc1)c1ccccn1 | -3.16% [at 35.3 µM, hits give high values] (inactive) |
| Nc1cc(C(=O)O)c(O)c(S(=O)(=O)O)c1 | -9.68% (inactive) |
| O=S(c1cc(Cl)cc(Cl)c1O)c1cc(Cl)cc(Cl)c1O | 1.35% [at 35.3 µM, hits give high values] (inactive) |
| COC(=O)c1ccc(I)cc1S(=O)(=O)NC(=O)Nc1nc(C)nc(OC)n1 | -0.379% (inactive) |
| C[C@H]1C[C@H]2[C@@H]3CCC4=CC(=O)C=C[C@]4(C)[C@@]3(Cl)[C@@H](O)C[C@]2(C)[C@@]1(O)C(=O)CO | 19.4% [at 35.3 µM, hits give high values] (inactive) |
| CC(C)Nc1ccc(NC(C)C)c2c1C(=O)c1ccccc1C2=O | 18.7% [at 35.3 µM, hits give high values] (inactive) |
| CC(C)OC(=O)C(C)N(C(=O)c1ccccc1)c1ccc(F)c(Cl)c1 (stereo not given) | 21.8% (inactive) |
| CC(C)(CO)[N+](=O)[O-] | -7.4% (inactive) |
| COc1ccc(C(=O)N2CCN(CC(=O)N3CCOCC3)CC2)cc1 | -2.41% [at 35.3 µM, hits give high values] (inactive) |
| O=C(O)c1ccccc1Cl | -12.9% (inactive) |
| CCCCCCCC#N | -7.98% (inactive) |
| CCCCc1ncc(/C=C(\Cc2cccs2)C(=O)O)n1Cc1ccc(C(=O)O)cc1 | -11.9% [at 35.3 µM, hits give high values] (inactive) |
| CC1(c2ccccc2)OC(C(=O)O)=CC1=O (stereo not given) | 0.766% [at 35.3 µM, hits give high values] (inactive) |
| NC(N)=NCCC[C@H](N)C(=O)O | -19.2% [at 6.97 µM, hits give high values] (inactive) |
| CC/C=C\CCOC(=O)CC | 1.56% (inactive) |
| CN1CCN(C(c2ccccc2)c2ccccc2)CC1 | -6.19% [at 35.3 µM, hits give high values] (inactive) |

test: qHTS RealTime-Glo MT Cell Viability Assay in HepG2 cells - 0 hour (AID 1224889); conditions: RealTime-Glo luminescence; series mostly up to 76.8 µM; activity change, negative = cytotoxicity: at the top concentration; note: nearly all actives have a fitted effect of over 50% in size
Outline: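 HepG2 suspension premixed with RealTime-Glo reagents is plated at 600 cells per well and left 5 h at 37 C/5% CO2. Compounds in DMSO then go in, and bioluminescence reflecting viable cell number is recorded over 40 h.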

| SMILES | activity change, negative = cytotoxicity |
| --- | --- |
| CN1Cc2cc(C(=O)N3CCC(C4CCNCC4)CC3)ccc2NC(CC(=O)O)C1=O (stereo not given) | 5.64% [at 35.3 µM] (inactive) |
| CC(=O)NO | -3.25% [at 35.3 µM] (inactive) |
| CC(=O)[O][Al][O]C(C)=O | -1.11% (inactive) |
| Cc1nn(C)c(Oc2ccccc2)c1/C=N/OCc1ccc(C(=O)OC(C)(C)C)cc1 | -1.34% (inactive) |
| O=C1OC(CN2CCOCC2)CN1/N=C/c1ccc([N+](=O)[O-])o1 (stereo not given) | -3.48% [at 35.3 µM] (inactive) |
| COCCCN1CCC(NC(=O)c2cc(Cl)c(N)c3c2OCC3)CC1 | -0.952% [at 35.3 µM] (inactive) |
| C1CCCNCCC1 | -10.9% (inactive) |
| CCC(Cl)CCC(Cl)C(Cl)CC(Cl)C(Cl)C(Cl)CCl (stereo not given) | -0.472% (inactive) |
| CCCCC(CC)COC(=O)COc1ccc(Cl)cc1Cl (stereo not given) | -3.31% (inactive) |
| CCC(C)O (stereo not given) | 3.02% (inactive) |
| C[C@@H](c1ncncc1F)C(O)(Cn1cncn1)c1ccc(F)cc1F (stereo not given in full) | 6.07% [at 35.3 µM] (inactive) |
| CC(C)(C)OCC1CO1 (stereo not given) | 5.2% (inactive) |
| COS(=O)(=O)C(F)(F)F | -10.2% (inactive) |
| C[Si](C)(CCCN)O[Si](C)(C)CCCN | 0.0553% (inactive) |
| O=C1OC(=O)C2C3C=CC(C3)C12 (stereo not given) | -11.2% (inactive) |
| CC(C)(C)Cl | 3.93% (inactive) |
| Cc1ccc(C(C)OC(=O)C2(C)CCC(C(=O)O)C2(C)C)cc1 (stereo not given) | 0.376% [at 35.3 µM] (inactive) |
| CC(CSC(=O)c1ccccc1)C(=O)N1C[C@@H](Sc2ccccc2)C[C@H]1C(=O)O (stereo not given in full) | -0.48% [at 15.8 µM] (inactive) |

| SMILES | activity change, negative = cytotoxicity |
| --- | --- |
| O=C(NCCO[N+](=O)[O-])c1cccnc1 | 11.3% [at 35.3 µM] (inactive) |
| CN(C)CCN(Cc1ccsc1)c1ccccn1 | 2.88% [at 35.3 µM] (inactive) |
| Nc1cc(C(=O)O)c(O)c(S(=O)(=O)O)c1 | -1.36% (inactive) |
| O=S(c1cc(Cl)cc(Cl)c1O)c1cc(Cl)cc(Cl)c1O | -24.2% [at 35.3 µM] (inactive) |
| COC(=O)c1ccc(I)cc1S(=O)(=O)NC(=O)Nc1nc(C)nc(OC)n1 | -0.938% (inactive) |
| C[C@H]1C[C@H]2[C@@H]3CCC4=CC(=O)C=C[C@]4(C)[C@@]3(Cl)[C@@H](O)C[C@]2(C)[C@@]1(O)C(=O)CO | -1.49% [at 35.3 µM] (inactive) |
| CC(C)Nc1ccc(NC(C)C)c2c1C(=O)c1ccccc1C2=O | -2.73% [at 35.3 µM] (inactive) |
| CC(C)OC(=O)C(C)N(C(=O)c1ccccc1)c1ccc(F)c(Cl)c1 (stereo not given) | -22.4% (inactive) |
| CC(C)(CO)[N+](=O)[O-] | 5.56% (inactive) |
| COc1ccc(C(=O)N2CCN(CC(=O)N3CCOCC3)CC2)cc1 | 12.2% [at 35.3 µM] (inactive) |
| O=C(O)c1ccccc1Cl | -4.26% (inactive) |
| CCCCCCCC#N | 3.05% (inactive) |
| CCCCc1ncc(/C=C(\Cc2cccs2)C(=O)O)n1Cc1ccc(C(=O)O)cc1 | -20.1% [at 35.3 µM] (inactive) |
| CC1(c2ccccc2)OC(C(=O)O)=CC1=O (stereo not given) | -0.23% [at 35.3 µM] (inactive) |
| NC(N)=NCCC[C@H](N)C(=O)O | 0.79% [at 6.97 µM] (inactive) |
| CC/C=C\CCOC(=O)CC | 9.07% (inactive) |
| CN1CCN(C(c2ccccc2)c2ccccc2)CC1 | 4.43% [at 35.3 µM] (inactive) |
